Reference: ChEMBL document CHEMBL1157539, “Thousands of chemical starting points for antimalarial lead identification” (Nature, 2010)

What follows are molecules tested on HepG2 (assay: GSK_TCMDC: Percent inhibition of human HepG2 cell line. Test compounds present at 10uM.).
Format: functional
Molecule `CC(C)(C)OC(=O)NCc1ccc(Nc2nnc(-c3ccc(OCC(=O)NC[C@@H]4CC[C@H]5C[C@@H]4C5(C)C)c([N+](=O)[O-])c3)o2)cc1` has an Inhibition of 29%. Molecule `Cc1cc2c(cc1C(F)(F)F)N(C(=O)Nc1cc(OCCN(C)C)cc(C(F)(F)F)c1)CC2.Cl` has an Inhibition of 16%. `Clc1ccc2c(NN=Cc3cccnc3)ccnc2c1` was tested, and the Inhibition was 0%. `Cl.c1ccc2cc(CNCCCN3CCN(CCCNCc4ccc5ccccc5c4)CC3)ccc2c1` gave an Inhibition of 60%. `Nc1c(Cl)cc(C(O)CNCCCCCOCCc2ccc3occc3c2)cc1Cl` (configuration not stated) gave an Inhibition of 0%. In the case of `Cc1cc2cc(NC(=O)Nc3ccnc4ccccc34)ccc2n1C.Cl`, the Inhibition is reported as 17%. For `Cc1cc(NCC(c2ccccc2)c2ccccc2)nc(NCc2ccc(C(F)(F)F)cc2)n1`, the Inhibition was 29%.
